TDP1 inh – qHTS Assay for Inhibitors of Tyrosyl-DNA Phosphodiesterase (TDP1); AID 485290, 2010; recombinant TDP1, AlphaScreen DNA substrate cleavage; Tyrosyl-DNA phosphodiesterase 1 (Homo sapiens), Q9NUW8; Potency, µM (doses to about 130 µM), for the others: at the top dose activity change, negative = inhibition, usual class: inhibitors; 350,000 compounds, 0.28% hits; also: nearly all actives have a fitted effect of over 40% in size
Target sequence (Q9NUW8 whole entry, looked up): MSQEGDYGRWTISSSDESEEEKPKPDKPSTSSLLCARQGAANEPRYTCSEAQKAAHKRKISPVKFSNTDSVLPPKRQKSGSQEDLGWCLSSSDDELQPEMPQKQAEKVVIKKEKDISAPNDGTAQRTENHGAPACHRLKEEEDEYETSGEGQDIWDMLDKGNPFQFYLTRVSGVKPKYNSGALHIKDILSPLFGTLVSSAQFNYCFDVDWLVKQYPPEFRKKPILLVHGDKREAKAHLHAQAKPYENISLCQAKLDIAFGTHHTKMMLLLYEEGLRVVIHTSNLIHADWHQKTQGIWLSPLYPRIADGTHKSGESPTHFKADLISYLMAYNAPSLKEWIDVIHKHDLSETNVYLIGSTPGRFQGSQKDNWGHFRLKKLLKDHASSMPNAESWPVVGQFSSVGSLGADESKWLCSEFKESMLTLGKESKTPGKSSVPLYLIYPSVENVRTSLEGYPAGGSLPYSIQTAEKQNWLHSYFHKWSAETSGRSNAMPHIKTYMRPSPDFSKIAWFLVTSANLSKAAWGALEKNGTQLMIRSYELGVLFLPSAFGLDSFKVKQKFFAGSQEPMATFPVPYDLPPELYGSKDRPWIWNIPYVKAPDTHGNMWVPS
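Compounds were preincubated with Tdp1 (1 nM final) for 15 min at room temperature before substrate (15 nM final) started a 5 min reaction; beads (10 ug/ml final) were then added for 10 min before AlphaScreen detection.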
TDP1 cell noCPT – qHTS for Inhibitors of human tyrosyl-DNA phosphodiesterase 1 (TDP1): qHTS in cells in absence of CPT; DT40 Tdp1-/- hTDP1 cells, no CPT, ATP luminescence, 48 h; Potency, µM (titrated, usually from 46.2 µM), for the others: top-dose activity change, negative = growth inhibition, usual class: inhibitors; 420,000 compounds, 15% hits; also: nearly all actives have a fitted effect of over 55% in size
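No-CPT arm: Tdp1-/-;hTDP1 DT40 cells (400/well) plus compounds, incubated ≥48 hr at 37 °C. Readout CellTiter-Glo luminescence.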
GCN5L2 inh – qHTS Assay for Inhibitors of GCN5L2 | AID 504327, 2011 | 390,000 compounds, 0.21% hits | Potency, µM (highest dose often 58.9 µM), for the others: at the highest dose activity change, negative = inhibition, usual class: inhibitors | GCN5L2 HAT assay, ThioGlo1 CoA-SH fluorescence
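qHTS, 1536-well. 20nM enzyme, pH 7.5 HEPES/EDTA/Tween-20 buffer; 15 min compound preinc., RT. Start: 75uM H3(1-25), 70uM AcCoA, 50uM ThioGlo1. Read Ex340/Em540 at t=0 (autofluorescence flag) and t=20 min.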
VDR inhibitor – Inhibitors of the vitamin D receptor (VDR): qHTS. VDR-SRC2-3 peptide fluorescence polarization, 2 h. Potency, µM, for inactives: max response, negative = inhibition, actives largely listed as inhibitors. Vitamin D3 receptor (Homo sapiens), P11473. 400,000 compounds, 0.93% hits
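Fluorescence polarization assay measuring small-molecule disruption of VDR binding to the coregulator peptide SRC2-3. Compounds were pin-transferred (23 nl) into the reagent mix and incubated 2 h at room temperature before reading.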
PLK1 PBD block – qHTS for Inhibitors of PLK1-PDB (polo-like kinase 1 - polo-box domain): Primary Screen; Plk1 PBD binding of FITC phosphopeptide, fluorescence polarization; Potency, µM, for inactives: max response, negative = inhibition, most hits filed as inhibitors; Serine/threonine-protein kinase PLK1 (Homo sapiens), P53350; 360,000 compounds, 2.8% hits; AID 720504, 2013; also: series mostly up to about 57 µM; nearly all actives have a fitted effect of over 65% in size
TDP1 cell CPT – qHTS for Inhibitors of human tyrosyl-DNA phosphodiesterase 1 (TDP1): qHTS in cells in presence of CPT | chicken DT40 Tdp1-/-;hTDP1 cells + 20 nM CPT, ATP luminescence, 48 h | Potency, µM (highest dose often 46.2 µM), inactives show top-dose activity change, negative = growth inhibition, usual class: inhibitors | 420,000 compounds, 12% hits | AID 686979, 2013; also: nearly all actives have a fitted effect of over 55% in size
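Chicken DT40 Tdp1-/- cells stably complemented with human TDP1 were seeded at 400 cells/well in medium containing 20 nM camptothecin, exposed to pin-transferred compounds, and grown at 37 °C for at least 48 hr. Viability was read as ATP luminescence.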
Active calls of the source: *; ? = inconclusive; nt = no result shown. The list is not random: actives were taken first. Their share in the collection is about 18%. Calls follow the shape of the dose curve; as a rule, active = well fitted curve in the direction sought with a large enough effect; inconclusive = small, poorly fitted or top-dose-only effect, or another doubt; inactive = no such curve, though single readings can be large; an effect the other way counts as inactive or inconclusive. % is scaled to controls: 0 for no effect and ±100 for the full control effect; potency is read from the fitted curve at half-maximal effect.

SMILES	TDP1 inh	TDP1 cell noCPT	GCN5L2 inh	VDR inhibitor	PLK1 PBD block	TDP1 cell CPT
Cc1cccc(NC(=O)Cn2nnc(C(=O)Nc3ccccc3Br)c2N)c1C	3%	-14%	24%	1%	nt	-15%
COc1ccccc1C(=O)Nc1c(C(=O)N(CCN(C)C)Cc2ccco2)oc2ccccc12	9%	12µM*	-19%	5%	-9%	9.2µM*
C=CCn1c(=O)[nH]c2cc(C(=O)N3CC=C(c4ccccc4)CC3)ccc2c1=O	3%	26µM*	-8%	-4%	-9%	?
O=C(CCc1nnc(Cc2c[nH]c3ccccc23)o1)NC1CCCC1	10%	-17%	-1%	0%	-14%	-6%
CC(NC(=O)c1ccco1)C(=O)N1CCN(c2cccc(C(F)(F)F)c2)CC1 (centres undefined)	-1%	10µM*	1%	5%	-1%	13µM*
N#CCCn1cc(C(=O)N2CCCCC2)c(-c2cccc([N+](=O)[O-])c2)n1	-3%	-12%	0%	-16%	-2%	-24%
CC(C)(C)C(=O)Nc1ccc(C(=O)COC(=O)c2ccccn2)cc1	0%	0%	-1%	21%	5%	-9%
C[C@@H]1CN([C@H](C)CO)C(=O)CCCn2nncc2CO[C@@H]1CN(C)S(=O)(=O)c1ccc2c(c1)OCCCO2	nt	-17%	nt	nt	-14%	-11%
O=S(=O)(NCCN1CCOCC1)c1cc(Cl)ccc1Cl	5%	-19%	-5%	1%	7%	-19%
CCOC(=O)c1nnc(-c2ccc(C)cc2)nc1Sc1ccc(Cl)cc1	8%	8.2µM*	1%	?	-10%	8.2µM*
CC(C)(C)C(=O)Nc1c2c(nn1-c1ccccc1)CSC2	1%	23µM*	-9%	-20%	-4%	?
O=C(c1ccc(-c2cccc(C(F)(F)F)c2)o1)N1CCN(c2ccccc2)CC1	-16%	-5%	-5%	-5%	-6%	-2%
Cc1ccc(NCc2cccn2-c2nnc(N3CCC(C(=O)NCCc4ccc(Cl)cc4)CC3)s2)cc1	-1%	13µM*	-12%	-15%	nt	?
CCN1C(=O)[C@H]2[C@@H](c3ccc(-c4ccc(OC)cc4)cc3)N3CCC[C@@]3(C(=O)OC)[C@H]2C1=O	-6%	15µM*	-10%	-21%	2%	?
COc1ccc(NC(=O)CSc2nc3c(oc4ccccc43)c(=O)n2-c2ccc(C)c(C)c2)cc1	-3%	0%	-4%	-2%	nt	-5%
Cc1cc(OC(=O)c2ccccc2C(F)(F)F)c([N+](=O)[O-])c(=O)[nH]1	nt	0%	-1%	8%	-3%	-10%
COc1ccc(Nc2cc(C(=O)NCCCN3CCN(c4ccccc4F)CC3)c3ccccc3n2)c(OC)c1	7%	16µM*	-6%	-15%	nt	?
COc1ccc(NCc2nc3ccccc3n2CCOc2ccccc2)cc1	11%	?	-17%	-23%	-14%	?
NCc1csc(NC(=O)Nc2cccc(C(F)(F)F)c2)n1	nt	23µM*	nt	nt	-6%	16µM*
Cc1ccc(CC2C(=O)N(c3nc(C)cc(C)n3)C(=O)C2C)cc1 (centres undefined)	4%	-20%	-1%	-9%	-15%	1%

Compound activity deposited in PubChem by National Center for Advancing Translational Sciences (NCATS).
